# Screening data: PubChem BioAssay, National Center for Advancing Translational Sciences (NCATS)
# Most compounds without a hit are left out; they make up all but 4.6% or so of the library.
# D1 ag: agonists of human D1 dopamine receptor; activation, % at 2 µM; actives 1% (n = 360,000); HEK293 T-REx D1 cells, calcium flux, agonist mode; P21728; further: 0% is about no effect
#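 Tetracycline-induced HEK293 TREx D1 cells, force-coupled to calcium signalling, were dye-loaded with a no-wash calcium kit. Compound was pin-added after a 10 s baseline. Fluorescence was read kinetically at 1 cycle/s for 180 s, with calcium rises flagged as agonism.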
# D1 antag: human D1 dopamine receptor antagonism; AID 504652; actives 3.2% (n = 360,000); HEK293 TREx D1 cells, calcium flux, dopamine EC80; stronger effect = lower value; activity change, negative = inhibition, % at 10 µM; in the data active means activity change below about -30%; further: on the % scale 0 is the no-effect control and ±100 the full control effect
#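 Inducible Hek293 Trex D1 cells (tetracycline, overnight, 30 C). Calcium dye 30–90 min RT. Antagonist mode: EC80 dopamine added after 180 s compound read.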
# TRHR agonist: activates the human TRH receptor. actives 0.18% (n = 360,000). TRHR cells, calcium flux fluo-8, FDSS agonist mode. P34981. activation, % at 2 µM; further: 0% is about no effect
# Target sequence (P34981 whole entry, looked up): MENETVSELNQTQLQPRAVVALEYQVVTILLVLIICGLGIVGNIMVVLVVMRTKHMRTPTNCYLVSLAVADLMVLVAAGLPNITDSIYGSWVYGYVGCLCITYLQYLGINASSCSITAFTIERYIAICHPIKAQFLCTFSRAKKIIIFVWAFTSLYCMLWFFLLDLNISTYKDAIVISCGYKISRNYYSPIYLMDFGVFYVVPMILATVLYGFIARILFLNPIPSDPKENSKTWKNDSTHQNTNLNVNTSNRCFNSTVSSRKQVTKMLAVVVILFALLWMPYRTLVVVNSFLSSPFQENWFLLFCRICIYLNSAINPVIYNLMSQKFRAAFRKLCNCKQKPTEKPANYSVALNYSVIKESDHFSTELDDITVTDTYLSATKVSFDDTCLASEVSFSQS
#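 Read-out: compound-evoked intracellular calcium rise in TRHR cells, fluo-8 dye, kinetic FDSS fluorescence at 1 s/cycle following a 10-cycle baseline. Cells cultured overnight before dye loading (30 min–1.5 h, RT).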
# TRHR PAM: TRH receptor (human) allosteric enhancement; actives 0.66% (n = 360,000); TRHR cells, fluo-8 calcium fluorescence, EC20 TRH enhancement; enhancement, % at 2 µM; in the data active means enhancement above about 30%; further: 0% is about no effect
#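 Enhancer read-out: after compound pinning and an initial kinetic agonist-mode read, an EC20 of TRH (10 nM final) was injected and fluo-8 calcium signal (Ex 480/Em 530) followed at 1 s/cycle for 100 cycles in TRHR-expressing cells.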
# D1 potentiator: human D1 dopamine receptor positive modulation; HEK293 TREx D1 cells, calcium flux, dopamine EC20 potentiation; actives 0.036% (n = 360,000); P21728; potentiation, % at 10 µM; AID 504651; in the data active means potentiation above about 30%; further: 0% is about no effect
# The depositor's hits bear a star; . = not tested or not shown. Unless noted, no stated cut-off is given here; in the data, active means activation above about 30%; inactive means the rest.
SMILES,D1 ag,D1 antag,TRHR agonist,TRHR PAM,D1 potentiator
CCOc1ccc(C(C(=O)NC2CCCC2)N(CCCO)C(=O)c2ccc(-c3ccccc3)[nH]2)cc1 (stereo not given),1,-30*,-1,-7,3
Fc1ccc(CNc2ncnc3onc(-c4ccc(F)cc4)c23)cc1,2,-5,-1,4,0
Cc1ccc(-c2nn(-c3ccccc3)cc2CSC(=N)N)cc1,51*,32,2,6,1
CCCSc1ncc(Cl)c(C(=O)NCc2ccc(C)cc2)n1,7,-6,0,2,5
c1ccc2c(c1)OCCOCCOCCOCCOc1ccccc1OCCOCCOCCO2,22,-32*,1,-7,-11
NC(=O)NC(Cc1ccccc1)C(=O)Nc1ccc(S(N)(=O)=O)cc1 (stereo not given),0,-76*,1,7,-1
Cc1c(Cl)cccc1-n1ncc(C(=O)NC2CCCC2)c1C1CCN(C(=O)OC(C)(C)C)CC1,0,-80*,0,-7,3
COc1cc([C@@H]2C[C@H]3CN(c4ccccc4)C(=O)[C@]34CCCN24)cc(OC)c1OC,0,-41*,1,6,-1
OCc1cn(-c2ccccc2)nc1-c1ccc(-c2nn(-c3ccccc3)cc2CO)cc1,9,3,2,-4,-8
COc1ccc2c(C(F)(F)F)cc(=O)oc2c1C,2,5,0,4,15
COc1ccc(NC(=O)CN2C(=O)CCn3nc(-c4cccn4C)cc32)cc1,1,-19,0,-8,-1
CCOC(=O)C1CCN(CC(C)(C)NS(=O)(=O)c2ccc(Cl)cc2)CC1,2,-31*,0,1,-12
Cc1ccc(-c2nnn(CC(=O)N(Cc3cccs3)C(C(=O)NCC3CCCO3)c3ccco3)n2)o1 (stereo not given),14,-48*,-1,-2,-9
COc1cc(/C=C2\CC(C(C)(C)C)C/C(=C\c3cc(OC)c(OC)c(OC)c3)C2=O)cc(OC)c1OC (stereo not given),32*,1,-1,29,-3
COc1ccccc1NS(=O)(=O)c1ccc(NC(=O)c2ccncc2)cc1,14,-23,1,38*,-5
Cc1ccc(OCC(O)Cn2c(=N)n(Cc3ccccc3)c3ccccc32)cc1 (stereo not given),10,-5,1,8,-5
CCc1ccccc1NC(=O)CC(c1ccc(F)cc1)N1Cc2ccccc2C1=O (stereo not given),12,2,0,-29,5
CCc1ccc(C2=C(C)C(N3CCC(C(=O)NCc4ccc(C)o4)CC3)=NS2(=O)=O)cc1,0,-19,-1,3,-3
Cc1ccc(C(=O)Nc2nnc(S(=O)(=O)N3CCc4ccccc43)s2)cc1,2,-8,0,-5,4
Cc1nc(-c2ccccc2)sc1C(=O)NN,2,-21,1,-4,5
O=C(Cn1cc(S(=O)(=O)c2ccccc2)c(=O)c2cc3c(cc21)OCO3)Nc1ccccc1,-2,10,-2,-1,2
COc1ccc(-c2cc3cccc(OC)c3oc2=O)cc1,1,-3,-1,-2,2
COC(=O)c1cn(CC(=O)N2CCCCCC2)c2ccccc12,10,-1,-1,0,7
Cc1ccc(S(=O)(=O)NCC(=O)NC2CCCCCC2)cc1,1,32,0,34*,0
COc1ccc(CC(=O)N2CCN=C2SC)cc1,3,-79*,1,1,.
SMILES,D1 ag,D1 antag,TRHR agonist,TRHR PAM,D1 potentiator
COc1ccccc1CNC(=O)CCc1c(C)nc2c(c(C)nn2-c2ccc(C)c(C)c2)c1C,-2,-73*,1,-3,-3
Cc1cc(Nc2cc(Cl)ccc2C)n2nc(Cc3ccccc3)nc2n1,6,-8,-2,0,0
COc1cccc(CNC(=O)C(C)n2ncn3cccc3c2=O)c1OC (stereo not given),1,-3,0,22,-4
Cc1ccc(CC(=O)Nc2ccc([N+](=O)[O-])cc2C)cc1,11,-41*,-1,6,-5
O=C1CCCN1c1ncc(S(=O)(=O)c2ccc([N+](=O)[O-])cc2)s1,13,-47*,-1,-5,-4
CCCNS(=O)(=O)c1ccc(Oc2ncc(C(F)(F)F)cc2Cl)cc1,46*,-6,5,-1,-9
COc1ccc(C2c3cc(OC)c(OC)cc3CC(=O)N2c2ccc(C)cc2)cc1 (stereo not given),1,-6,0,6,1
Cc1ccc(C(=O)NC(C)C2CCCO2)o1 (stereo not given),8,-11,0,0,-10
O=C(NCc1ccco1)c1c(F)c(F)c(F)c(C(=O)NCc2ccco2)c1F,1,-33*,0,-6,-2
O=C(Nc1ccc(F)cc1)c1nc(S(=O)(=O)Cc2ccccc2)ncc1Cl,2,-51*,-1,-29,-2
O=C(COC(=O)C12CC3CC(CC(C3)C1)C2)Nc1nccs1,6,-34*,1,-1,3
COc1ccc(-c2cc3onc(-c4c(Cl)cccc4Cl)c3c(=O)n2C)cc1,7,-33*,0,0,-6
Cc1ccc2oc(=O)c3cc(C(=O)Nc4cccc(C#N)c4)sc3c2c1,3,-26,0,2,-1
CCOc1ccc(NC(=O)Cc2ccccc2)c([N+](=O)[O-])c1,0,9,-2,0,-5
CCn1c(O)c(/C=C2\C=Nc3ccccc32)sc1=O,0,-1,1,-5,-6
CC1CCN(S(=O)(=O)c2ccc3c(c2)oc(=O)n3CC(=O)NC(C)c2ccccc2)CC1 (stereo not given),8,-12,-1,8,-2
COc1cc2c(cc1OC)C(C1C(=O)CCCC1=O)N(C(=O)CCl)CC2 (stereo not given),0,3,0,3,-2
C=CCn1c(Cc2nc3ccc(Cl)cc3[nH]2)n[nH]c1=S,3,4,1,-1,0
CC1=Nc2ccccc2/C1=C/c1sc(=N)n(-c2nccs2)c1O,58*,-8,16,-1,-4
S=C(NCc1ccc2c(c1)OCO2)NC1CCN(Cc2ccccc2)CC1,38*,-15,2,-4,-6
COc1ccc(S(=O)(=O)N(CC(=O)NCCSc2ccccc2)c2ccc(C)cc2)cc1,32*,3,3,-3,-2
COc1ccc(OC)c(C2CC(=O)c3c([nH]c(C(=O)OC4CCC(C)CC4)c3C)C2)c1 (stereo not given),4,9,0,3,-3
Nc1cccc(/C=C/c2ccncc2)c1,1,-41*,0,3,0
